The target in assay [1] is human Matrix Metalloproteinase-3 (MMP3), MMP3 (gene 4314) (UniProt P08254). The experiment in a line: NVS_ENZ_hMMP3: NovaScreen (NVS) Enzymatic Assay for human Matrix Metalloproteinase-3 (MMP3) (AID 2283185). A digest of the protocol: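 Cell-free recombinant human MMP3 activity, fluorescence intensity read 1 h after dosing. Primary screen duplicate at 25 uM, actives retested in concentration series; loss of signal vs DMSO baseline.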

Assay [2] deals with human Matrix Metalloproteinase-9 (MMP9), MMP9 (gene 4318) (UniProt P14780). The experiment in a line: NVS_ENZ_hMMP9: NovaScreen (NVS) Enzymatic Assay for human Matrix Metalloproteinase-9 (MMP9) (AID 2283190).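 Note: cell-free recombinant MMP9 protease activity read by fluorescent substrate signal; active means inhibition seen as loss of fluorescence signal versus DMSO.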 A digest of the protocol:
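Cell-free fluorescence-intensity enzyme activity assay using extracted protein, read 1 h after dosing. Loss of signal versus DMSO baseline indicates inhibition; primary screen in duplicate at 25 uM, actives followed up in concentration series.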

Assay [3] addresses human Phosphodiesterase 10 (PDE10), PDE10A (gene 10846) (UniProt Q9Y233). The experiment in a line: NVS_ENZ_hPDE10: NovaScreen (NVS) Enzymatic Assay for human Phosphodiesterase 10 (PDE10) (AID 2283195). A digest of the protocol: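 Recombinant human PDE10 with fluorescent substrate, 1 h, product separated by electrophoretic mobility shift. Loss of enzyme activity fitted against DMSO; initial screen 25 uM in duplicate, actives run to 50 uM maximum.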

For assay [4], the target named is human Phosphodiesterase 4A1 (PDE4A1), PDE4A (gene 5141) (UniProt P27815). Kind of assay: NVS_ENZ_hPDE4A1: NovaScreen (NVS) Enzymatic Assay for human Phosphodiesterase 4A1 (PDE4A1) (AID 2283191). A digest of the protocol:
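Cell-free recombinant human PDE4A1 with fluorescent substrate; product separated by electrophoretic mobility shift, 1 h. Screened at 25 uM, then up to 50 uM in concentration-response; loss of signal fitted against DMSO.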

Assay [5] addresses human Matrix Metalloproteinase-2 (MMP2), MMP2 (gene 4313) (UniProt P08253). Kind of assay: NVS_ENZ_hMMP2: NovaScreen (NVS) Enzymatic Assay for human Matrix Metalloproteinase-2 (MMP2) (AID 2283184). A digest of the protocol:
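Cell-free recombinant MMP2 activity with a fluorescent substrate, read 1 h after dosing. Primary screen in duplicate at 25 uM; actives then run in concentration series; loss of signal fitted versus DMSO.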

For assay [6], the target named is Serine/threonine-protein phosphatase PP1-alpha catalytic subunit (Homo sapiens) (UniProt P62136). The experiment in a line: NVS_ENZ_hPPP1CA: NovaScreen (NVS) Enzymatic Assay for human Protein Phosphatase 1 Aatalytic subunit Alpha (PPP1CA) (AID 2283200). The method, boiled down: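 Recombinant enzyme activity read by fluorescence with electrophoretic mobility shift separating substrate from product, 1.33 h after dosing; loss of signal vs DMSO baseline. Primary screen in duplicate at 25 uM; actives retested in concentration-response up to 50 uM.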

Assay [7] addresses human Protein Tyrosine Phosphatase Non-receptor Type 4 (PTPN4), PTPN4 (gene 5775) (UniProt P29074). The experiment in a line: NVS_ENZ_hPTPN4: NovaScreen (NVS) Enzymatic Assay for human Protein Tyrosine Phosphatase Non-receptor Type 4 (PTPN4) (AID 2283208). The method, boiled down: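 Cell-free assay of PTPN4 expressed in Sf9 cells, using a fluorescent substrate with product separated by mobility shift; read 1.33 h after dosing. Single-point screen at 25 uM, then concentration-response up to 50 uM. Loss of signal relative to DMSO.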

Assay [8] deals with human Phosphodiesterase 5 (PDE5), PDE5A (gene 8654) (UniProt O76074). The experiment in a line: NVS_ENZ_hPDE5: NovaScreen (NVS) Enzymatic Assay for human Phosphodiesterase 5 (PDE5) (AID 2283194). The method, boiled down:
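Recombinant human PDE5 with specific substrate, read 1 h after dosing by fluorescence with electrophoretic mobility-shift separation of substrate and product. Initial single-concentration duplicate screen at 25 uM, actives followed in concentration series; loss of activity versus DMSO.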

Assay [9] deals with human Protein Tyrosine Phosphatase Non-receptor Type 9 (PTPN9), PTPN9 (gene 5780) (UniProt P43378). Kind of assay: NVS_ENZ_hPTPN9: NovaScreen (NVS) Enzymatic Assay for human Protein Tyrosine Phosphatase Non-receptor Type 9 (PTPN9) (AID 2283209). A digest of the protocol: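 Sf9-expressed enzyme in a cell-free assay, fluorescence read 1.33 h after dosing with mobility-shift separation of substrate and product. Tested at 25 uM in duplicate, then up to 50 uM; signal loss versus DMSO.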

The target in assay [10] is human Protein Tyrosine Phosphatase Non-receptor Type 6 (PTPN6), PTPN6 (gene 5777) (UniProt P29350). Kind of assay: NVS_ENZ_hPTPN6: NovaScreen (NVS) Enzymatic Assay for human Protein Tyrosine Phosphatase Non-receptor Type 6 (PTPN6) (AID 2283210). A digest of the protocol:
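Cell-free assay with recombinant PTPN6 expressed in SF9 cells, fluorescent substrate, product separated from substrate by electrophoretic mobility shift; read 1.33 hours after dosing. Primary screen in duplicate at 25 uM, actives retested in concentration series; DMSO baseline.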

For assay [11], the target named is human Protein Phosphatase, Mg2+/Mn2+ Dependent 1A (PPM1A), PPM1A (gene 5494) (UniProt P35813). The experiment in a line: NVS_ENZ_hPPM1A: NovaScreen (NVS) Enzymatic Assay for human Protein Phosphatase, Mg2+/Mn2+ Dependent 1A (PPM1A) (AID 2283198). A digest of the protocol: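 Cell-free recombinant PPM1A phosphatase assay with fluorescent substrate, read 1 h after dosing by electrophoretic mobility shift. Chemicals screened in duplicate at 25 uM, then in concentration-response up to 50 uM; loss of activity versus DMSO.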

In assay [12] the target is human Protein Tyrosine Phosphatase Non-receptor Type 1 (PTPN1), PTPN1 (gene 5770) (UniProt P18031). Kind of assay: NVS_ENZ_hPTPN1: NovaScreen (NVS) Enzymatic Assay for human Protein Tyrosine Phosphatase Non-receptor Type 1 (PTPN1) (AID 2283201). The method, boiled down:
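Cell-free fluorogenic-substrate activity assay on recombinant enzyme, read 1.33 h after dosing by fluorescence and electrophoretic mobility shift; loss of signal vs DMSO baseline. Primary screen in duplicate at 25 uM, hits then run in concentration-response up to 50 uM.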

Assay [13] concerns the target Tyrosine-protein phosphatase non-receptor type 14 (Homo sapiens) (UniProt Q15678). The experiment in a line: NVS_ENZ_hPTPN14: NovaScreen (NVS) Enzymatic Assay for human Protein Tyrosine Phosphatase Non-receptor Type 14 (PTPN14) (AID 2283206). A digest of the protocol:
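Cell-free recombinant human PTPN14 with fluorescent substrate, read 0.5 h after dosing by fluorescence and electrophoretic mobility shift separating substrate from product. Primary screen at 25 uM in duplicate; hits run to 50 uM maximum; loss of signal versus DMSO.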

Assay [14] has as its target human Phosphoinositide 3-kinase alpha (PI3Ka), PIK3CA (gene 5290) (UniProt P42336). The experiment in a line: NVS_ENZ_hPI3Ka: NovaScreen (NVS) Enzymatic Assay for human Phosphoinositide 3-kinase alpha (PI3Ka) (AID 2283196). A digest of the protocol:
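Enzyme activity as fluorescence after mobility-shift separation of substrate and product, 1 h reaction, recombinant human PI3Kα; concentration-response to 50 uM max for chemicals passing a 25 uM duplicate screen.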

The target of assay [15] is Tyrosine-protein phosphatase non-receptor type 11 (Homo sapiens) (UniProt Q06124). Kind of assay: NVS_ENZ_hPTPN11: NovaScreen (NVS) Enzymatic Assay for human Protein Tyrosine Phosphatase Non-receptor Type 11 (PTPN11) (AID 2283202). The method, boiled down:
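Recombinant human PTPN11 activity on a fluorescent substrate, with substrate/product separated by electrophoretic mobility shift; read 0.5 h after dosing, loss of signal vs DMSO. Duplicate 25 uM screen, then concentration-response up to 50 uM.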

Assay [16] concerns the target Tyrosine-protein phosphatase non-receptor type 12 (Homo sapiens) (UniProt Q05209). Kind of assay: NVS_ENZ_hPTPN12: NovaScreen (NVS) Enzymatic Assay for human Protein Tyrosine Phosphatase Non-receptor Type 12 (PTPN12) (AID 2283204). The method, boiled down:
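Single-concentration duplicates (25 uM) preceded singleton concentration-response up to 50 uM for chemicals passing threshold. Cell-free recombinant PTPN12 activity was read 1.33 h after dosing via fluorescence after mobility-shift separation; loss of signal versus DMSO.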

The target in assay [17] is Tyrosine-protein phosphatase non-receptor type 13 (Homo sapiens) (UniProt Q12923). The experiment in a line: NVS_ENZ_hPTPN13: NovaScreen (NVS) Enzymatic Assay for human Protein Tyrosine Phosphatase Non-receptor Type 13 (PTPN13) (AID 2283205). A digest of the protocol: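 Cell-free assay of recombinant human PTPN13 with a fluorescent substrate, product separated by electrophoretic mobility shift and read 0.5 h after dosing. Primary screen at 25 uM in duplicate, then concentration-response up to 50 uM. Loss of signal fitted against DMSO.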

In assay [18] the target is cAMP-dependent protein kinase catalytic subunit alpha (Homo sapiens) (UniProt P17612). Kind of assay: NVS_ENZ_hPKA: NovaScreen (NVS) Enzymatic Assay for human Protein Kinase A (PKA) (AID 2283192). The method, boiled down: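 Recombinant human PKA with specific fluorescent substrate, product separated by electrophoretic mobility shift, read 1 h after dosing. Primary screen at 25 uM in duplicate; actives then run in concentration-response up to 50 uM, activity relative to DMSO.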

Results filed as inconclusive are left out. Active and inactive are the calls of the source. Rule for the calls: active = hit-call score of the fitted dose curve at least 0.9, where 1 is the maximum; inconclusive = response in the unintended direction; inactive = score below 0.9.

Sequence of human Protein Tyrosine Phosphatase Non-receptor Type 9 (PTPN9), PTPN9 (gene 5780) (P43378 whole entry, looked up): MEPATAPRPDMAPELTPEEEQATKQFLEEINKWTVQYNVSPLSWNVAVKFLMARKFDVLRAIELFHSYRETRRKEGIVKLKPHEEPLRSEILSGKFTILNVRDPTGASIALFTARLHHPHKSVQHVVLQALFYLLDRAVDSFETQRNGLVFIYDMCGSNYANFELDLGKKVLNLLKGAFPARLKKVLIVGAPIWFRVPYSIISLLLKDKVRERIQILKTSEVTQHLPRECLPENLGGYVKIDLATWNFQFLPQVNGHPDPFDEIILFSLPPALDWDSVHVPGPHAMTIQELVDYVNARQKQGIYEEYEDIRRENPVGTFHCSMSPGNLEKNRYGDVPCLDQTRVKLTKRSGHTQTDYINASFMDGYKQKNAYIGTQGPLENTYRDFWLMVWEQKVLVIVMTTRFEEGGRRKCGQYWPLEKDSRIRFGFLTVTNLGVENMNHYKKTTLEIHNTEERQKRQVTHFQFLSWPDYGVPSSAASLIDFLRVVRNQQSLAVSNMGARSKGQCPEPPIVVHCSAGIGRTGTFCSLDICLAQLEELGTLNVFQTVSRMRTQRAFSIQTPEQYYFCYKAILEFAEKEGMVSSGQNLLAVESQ
Sequence of human Matrix Metalloproteinase-9 (MMP9), MMP9 (gene 4318) (P14780 whole entry, looked up): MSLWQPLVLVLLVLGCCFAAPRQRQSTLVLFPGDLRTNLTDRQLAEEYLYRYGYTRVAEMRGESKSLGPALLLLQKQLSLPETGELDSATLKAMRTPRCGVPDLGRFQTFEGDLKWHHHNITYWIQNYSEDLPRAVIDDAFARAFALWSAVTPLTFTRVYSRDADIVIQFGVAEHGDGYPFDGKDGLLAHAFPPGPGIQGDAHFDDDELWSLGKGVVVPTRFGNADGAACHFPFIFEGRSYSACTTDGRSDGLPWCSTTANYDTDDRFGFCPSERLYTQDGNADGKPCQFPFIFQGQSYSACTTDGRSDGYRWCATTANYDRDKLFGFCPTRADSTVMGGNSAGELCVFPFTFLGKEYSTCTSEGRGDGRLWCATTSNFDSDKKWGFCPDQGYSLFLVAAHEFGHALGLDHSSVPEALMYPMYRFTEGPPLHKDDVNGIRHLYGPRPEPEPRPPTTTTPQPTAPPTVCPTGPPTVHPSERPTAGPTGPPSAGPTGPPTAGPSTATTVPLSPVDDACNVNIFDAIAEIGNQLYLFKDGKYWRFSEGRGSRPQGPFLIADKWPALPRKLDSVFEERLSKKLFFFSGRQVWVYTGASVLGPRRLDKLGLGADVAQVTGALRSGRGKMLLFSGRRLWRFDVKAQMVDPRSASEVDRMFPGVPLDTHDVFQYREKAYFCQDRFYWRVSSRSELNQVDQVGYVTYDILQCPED
Sequence of human Phosphodiesterase 10 (PDE10), PDE10A (gene 10846) (Q9Y233 whole entry, looked up): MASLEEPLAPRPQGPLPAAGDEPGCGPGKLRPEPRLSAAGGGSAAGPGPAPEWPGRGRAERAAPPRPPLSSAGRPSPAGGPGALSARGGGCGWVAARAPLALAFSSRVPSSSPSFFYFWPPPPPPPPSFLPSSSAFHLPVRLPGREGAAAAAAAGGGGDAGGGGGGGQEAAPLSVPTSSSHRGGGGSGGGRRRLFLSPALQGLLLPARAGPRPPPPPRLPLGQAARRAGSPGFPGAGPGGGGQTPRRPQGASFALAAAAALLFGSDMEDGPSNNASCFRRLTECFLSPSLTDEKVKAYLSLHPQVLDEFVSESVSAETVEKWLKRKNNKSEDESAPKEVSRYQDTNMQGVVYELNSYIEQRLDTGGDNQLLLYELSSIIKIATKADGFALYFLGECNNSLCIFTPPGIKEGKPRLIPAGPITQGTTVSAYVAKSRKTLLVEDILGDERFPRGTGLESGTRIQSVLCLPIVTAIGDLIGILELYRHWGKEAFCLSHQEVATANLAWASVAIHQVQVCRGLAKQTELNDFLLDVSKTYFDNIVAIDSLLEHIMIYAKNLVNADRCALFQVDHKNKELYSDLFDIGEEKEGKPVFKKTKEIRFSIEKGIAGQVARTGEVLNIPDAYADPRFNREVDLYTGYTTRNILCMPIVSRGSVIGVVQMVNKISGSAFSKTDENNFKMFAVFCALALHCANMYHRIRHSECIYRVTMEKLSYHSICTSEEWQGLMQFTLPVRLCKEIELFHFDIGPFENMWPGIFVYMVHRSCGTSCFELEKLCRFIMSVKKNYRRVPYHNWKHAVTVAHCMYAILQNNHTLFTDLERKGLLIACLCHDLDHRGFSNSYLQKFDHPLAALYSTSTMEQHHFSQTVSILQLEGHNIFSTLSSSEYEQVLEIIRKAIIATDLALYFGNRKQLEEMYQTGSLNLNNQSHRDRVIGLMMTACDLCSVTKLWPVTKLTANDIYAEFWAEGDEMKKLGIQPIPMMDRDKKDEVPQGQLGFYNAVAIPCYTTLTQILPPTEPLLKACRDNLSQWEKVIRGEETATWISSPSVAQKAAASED
Sequence of human Matrix Metalloproteinase-3 (MMP3), MMP3 (gene 4314) (P08254 whole entry, looked up): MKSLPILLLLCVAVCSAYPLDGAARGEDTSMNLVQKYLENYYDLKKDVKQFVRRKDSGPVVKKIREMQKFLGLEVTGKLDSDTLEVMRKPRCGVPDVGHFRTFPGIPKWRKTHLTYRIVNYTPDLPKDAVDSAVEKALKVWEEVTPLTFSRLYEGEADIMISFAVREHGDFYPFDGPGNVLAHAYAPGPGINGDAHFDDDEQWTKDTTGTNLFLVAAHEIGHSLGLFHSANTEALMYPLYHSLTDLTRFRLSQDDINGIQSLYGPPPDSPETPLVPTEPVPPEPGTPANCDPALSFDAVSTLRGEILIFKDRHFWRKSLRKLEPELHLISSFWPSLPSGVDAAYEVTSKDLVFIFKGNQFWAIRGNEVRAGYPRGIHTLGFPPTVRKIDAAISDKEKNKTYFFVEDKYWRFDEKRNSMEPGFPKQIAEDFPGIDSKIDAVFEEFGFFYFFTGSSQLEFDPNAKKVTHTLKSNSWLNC
Sequence of human Phosphodiesterase 4A1 (PDE4A1), PDE4A (gene 5141) (P27815 whole entry, looked up): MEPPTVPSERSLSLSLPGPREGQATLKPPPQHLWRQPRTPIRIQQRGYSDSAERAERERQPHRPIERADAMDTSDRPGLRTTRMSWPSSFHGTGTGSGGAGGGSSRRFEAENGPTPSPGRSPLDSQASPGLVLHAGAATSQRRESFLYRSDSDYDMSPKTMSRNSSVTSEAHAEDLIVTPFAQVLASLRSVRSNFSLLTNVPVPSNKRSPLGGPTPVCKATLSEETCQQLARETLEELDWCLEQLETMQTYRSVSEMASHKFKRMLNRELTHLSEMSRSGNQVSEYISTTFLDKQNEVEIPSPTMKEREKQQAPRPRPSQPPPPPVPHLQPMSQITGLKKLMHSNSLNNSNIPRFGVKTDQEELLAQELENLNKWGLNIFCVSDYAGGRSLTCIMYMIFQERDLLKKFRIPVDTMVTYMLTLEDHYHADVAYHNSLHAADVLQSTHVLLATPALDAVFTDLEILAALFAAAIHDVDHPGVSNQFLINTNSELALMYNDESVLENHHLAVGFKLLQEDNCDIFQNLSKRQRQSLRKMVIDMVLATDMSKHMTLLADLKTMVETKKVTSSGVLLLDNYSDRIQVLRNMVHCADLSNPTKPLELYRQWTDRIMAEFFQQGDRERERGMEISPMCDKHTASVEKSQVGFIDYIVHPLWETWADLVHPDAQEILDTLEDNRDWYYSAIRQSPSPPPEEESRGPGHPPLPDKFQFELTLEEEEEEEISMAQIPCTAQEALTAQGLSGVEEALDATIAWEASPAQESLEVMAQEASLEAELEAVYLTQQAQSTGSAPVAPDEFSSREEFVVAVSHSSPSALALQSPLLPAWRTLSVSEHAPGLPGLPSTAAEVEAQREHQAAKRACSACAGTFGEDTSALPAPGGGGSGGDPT
Sequence of human Protein Phosphatase, Mg2+/Mn2+ Dependent 1A (PPM1A), PPM1A (gene 5494) (P35813 whole entry, looked up): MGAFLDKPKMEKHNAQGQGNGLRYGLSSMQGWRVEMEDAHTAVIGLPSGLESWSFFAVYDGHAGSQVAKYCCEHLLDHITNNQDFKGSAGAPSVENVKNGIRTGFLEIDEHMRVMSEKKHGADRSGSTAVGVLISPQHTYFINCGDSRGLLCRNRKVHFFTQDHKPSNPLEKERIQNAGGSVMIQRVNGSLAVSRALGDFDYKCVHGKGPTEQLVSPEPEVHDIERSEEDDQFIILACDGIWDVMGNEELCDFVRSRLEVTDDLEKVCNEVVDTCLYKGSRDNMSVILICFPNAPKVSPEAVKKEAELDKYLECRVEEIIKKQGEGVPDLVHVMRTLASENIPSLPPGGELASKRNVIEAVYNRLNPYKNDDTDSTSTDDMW
Sequence of human Protein Tyrosine Phosphatase Non-receptor Type 6 (PTPN6), PTPN6 (gene 5777) (P29350 whole entry, looked up): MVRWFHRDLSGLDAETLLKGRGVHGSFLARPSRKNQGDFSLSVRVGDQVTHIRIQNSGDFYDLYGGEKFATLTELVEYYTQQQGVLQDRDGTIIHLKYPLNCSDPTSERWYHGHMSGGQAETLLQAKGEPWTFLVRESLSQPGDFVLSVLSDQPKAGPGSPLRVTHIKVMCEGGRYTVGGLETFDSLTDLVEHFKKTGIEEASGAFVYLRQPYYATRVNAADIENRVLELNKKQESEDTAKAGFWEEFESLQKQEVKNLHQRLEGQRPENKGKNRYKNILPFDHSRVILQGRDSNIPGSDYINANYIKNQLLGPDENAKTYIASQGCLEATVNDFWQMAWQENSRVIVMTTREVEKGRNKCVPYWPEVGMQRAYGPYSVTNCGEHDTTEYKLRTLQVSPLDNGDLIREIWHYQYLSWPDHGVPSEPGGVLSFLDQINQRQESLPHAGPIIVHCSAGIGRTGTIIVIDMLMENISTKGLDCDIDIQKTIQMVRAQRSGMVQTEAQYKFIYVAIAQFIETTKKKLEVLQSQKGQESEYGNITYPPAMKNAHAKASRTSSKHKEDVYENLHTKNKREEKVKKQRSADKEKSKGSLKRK
Sequence of Serine/threonine-protein phosphatase PP1-alpha catalytic subunit (Homo sapiens) (P62136 whole entry, looked up): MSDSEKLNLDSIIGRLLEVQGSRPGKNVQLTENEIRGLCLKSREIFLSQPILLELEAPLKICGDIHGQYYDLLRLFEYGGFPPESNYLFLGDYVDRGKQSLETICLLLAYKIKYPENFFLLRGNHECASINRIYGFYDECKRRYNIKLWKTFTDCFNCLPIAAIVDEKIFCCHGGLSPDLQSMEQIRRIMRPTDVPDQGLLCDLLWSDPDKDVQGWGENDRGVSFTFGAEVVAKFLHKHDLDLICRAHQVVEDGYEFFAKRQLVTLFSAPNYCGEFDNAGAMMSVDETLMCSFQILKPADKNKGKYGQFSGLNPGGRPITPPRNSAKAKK

With `CCCCc1ccc2c(n1)[C@@H](c1ccc(OC)cc1C[C@H](C)C(=O)O)[C@H](C(=O)O)[C@H]2c1ccc2c(c1)OCO2`, the AC50 in assay [1] was 38.6 µM (active). For the same compound, the compound was called inactive in [2]. Consider `NCC1(Cc2noc(=O)[nH]2)CCCCC1`, for which the compound was classed as inactive in [1] and in assay [3].

Turning to `Cc1c(C(=O)O)c(O)cc2c1C(=O)c1c(O)c([C@@H]3O[C@H](CO)[C@@H](O)[C@H](O)[C@H]3O)c(O)c(O)c1C2=O`, the AC50 in [2] was 4.45 µM (active). Further, the compound was classed as inactive in [4].

With `CN1CCN(Cc2cc(-c3ccc4[nH]c(=O)oc4c3)co2)[C@@H](c2ccc(F)cc2)C1`, the compound was called inactive in [1]. For the compound `COCCOC[C@H](CC1(C(=O)NC2CCC(C(=O)O)CC2)CCCC1)C(=O)Oc1ccc2c(c1)CCC2` (some centres undefined), in [5], the AC50 was 19.8 µM (active).

As for `Nc1ccc2c(c1)C(=O)c1ccccc1C2=O`, the AC50 in [1] is 31.6 µM (active). Moreover, the outcome in [6] and in assay [7] was inactive.

`C[Si]1(C)O[Si](C)(C)O[Si](C)(C)O[Si](C)(C)O1`: the outcome in assay [5] and in assay [1] was inactive. Regarding `O=C(N[C@@H](Cc1ccccc1)[C@@H](O)C(=O)N1C[C@@H](O)[C@@H](O)C1)c1cc2cc(Cl)ccc2[nH]1`, the compound was called inactive in assay [2], in [4] and in assay [8]. As to `Oc1ccc2ccccc2c1N=Nc1ccccc1`, the AC50 in assay [9] was 25 µM (active). In [10], the call was inactive. With `CC=Cc1ccc(O)c(OC)c1`, the call in assay [8] was inactive. Take `CCCCCCCCCCC`: the result in assay [9] was inactive.

Regarding `Cc1cc(NC(=O)C(=O)O)cc(C)c1Oc1ccc(O)c2c1CCC2`, the AC50 in assay [8] is 8.94 µM (active). Also, the compound was classed as inactive in assay [11].

With `C1CCC(SSC2CCCCC2)CC1`, the outcome in [12] and in assay [13] was inactive. In the case of `CCOC(=O)C(C)(C)Oc1ccc(Cl)cc1`, the compound was classed as inactive in assay [3], in assay [14], in assay [12], in assay [15], in [16] and in assay [17]. Further, in assay [9], the outcome was inactive. Turning to `O=c1[nH]cc(F)c(=O)[nH]1`, the result in assay [8] and in assay [11] was inactive. On to `CC(C)(C)c1cc(O)c(C(C)(C)C)cc1O`, for which, in assay [11], the compound was called inactive. `Oc1ccc2c(c1)OC[C@@H](N1CCC(O)(c3ccc(F)cc3)CC1)[C@H]2O`: the compound was called inactive in assay [11]. Take `CC(C)c1ccc(C(=O)N=C(N)N)cc1S(C)(=O)=O`: the call in assay [14] was inactive. `C[C@]12C=CC(=O)C=C1CC[C@@H]1[C@@H]2C(=O)C[C@@]2(C)[C@H]1CC[C@]2(O)C(=O)CO`: in [10], the result was inactive.

For `O=C(O)CCCCC(=O)O`, the outcome in assay [9] was inactive.

Take `Cc1cc(=O)[nH]c(=S)[nH]1`: the compound was classed as inactive in [11]. As to `CCCCCCC(=O)OCC`, in assay [11], the result was inactive. For `O=C(OCCCCCOC(=O)c1ccccc1)c1ccccc1`, the compound was classed as inactive in [18], in assay [11], in assay [6], in [7] and in assay [9]. As to `Cc1cccc(C)c1O`, the result in assay [8] was inactive. `CNCc1cc(F)ccc1Oc1ccc(Cl)c(Cl)c1`: the outcome in [4] and in [3] was inactive.

With `CCCCN(CCCC)CCCC`, the compound was called inactive in assay [6]. On to `O=[N+]([O-])C(CO)(CO)CO`, for which, in assay [9], the AC50 was 38.4 µM (active). For the same compound, the compound was called inactive in assay [10]. As for `CC(=O)OC/C=C(\C)CCC=C(C)C`, in [13], the result was inactive.

On to `COc1cc(-c2nc(NC(=O)c3cc4cc(C)cc(C)c4n3CC(=O)O)sc2CCC2CCCCC2)c(OC)cc1Cl`, for which the AC50 in assay [6] was 1.42 µM (active); in assay [17] it was 6.01 µM (active). Consider `CC1(C)NC(=O)NC1=O`, for which the call in assay [6] was inactive.

For the compound `COc1ccc(C)cc1N`, the compound was called inactive in assay [10].

`CC1(C)CC(N=C=O)CC(C)(CN=C=O)C1` (centres undefined): in [17], the AC50 is 6.77 µM (active). Regarding `Cc1ccc(C)c(C)c1`, the outcome in [8] and in assay [10] was inactive.

In general, AC50 refers to the concentration giving half of the maximal activity seen.

The record behind these values is PubChem BioAssay (EPA / NIEHS).
